{
  "source": "PubChem BioAssay AID602261",
  "about": "(Sanford-Burnham Center for Chemical Genomics, 2012)",
  "note": "Hit rate of the full screen: of about 360,000 compounds, about 2,400 (0.67%) were called active. What follows is part of a selection rich in actives, with near analogues and random picks from the rest. A number with no mark means an inactive call.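 Rule for the calls: active = compounds whose normalised, plate-corrected inhibition of enzyme fluorescence in the single-dose primary screen is 50% or more; inactive = the rest.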",
  "data": [
    {"target": "Fatty acid synthase (Homo sapiens) (UniProt P49327)", "sequence (P49327 whole entry, looked up, the tested form may be a part)": "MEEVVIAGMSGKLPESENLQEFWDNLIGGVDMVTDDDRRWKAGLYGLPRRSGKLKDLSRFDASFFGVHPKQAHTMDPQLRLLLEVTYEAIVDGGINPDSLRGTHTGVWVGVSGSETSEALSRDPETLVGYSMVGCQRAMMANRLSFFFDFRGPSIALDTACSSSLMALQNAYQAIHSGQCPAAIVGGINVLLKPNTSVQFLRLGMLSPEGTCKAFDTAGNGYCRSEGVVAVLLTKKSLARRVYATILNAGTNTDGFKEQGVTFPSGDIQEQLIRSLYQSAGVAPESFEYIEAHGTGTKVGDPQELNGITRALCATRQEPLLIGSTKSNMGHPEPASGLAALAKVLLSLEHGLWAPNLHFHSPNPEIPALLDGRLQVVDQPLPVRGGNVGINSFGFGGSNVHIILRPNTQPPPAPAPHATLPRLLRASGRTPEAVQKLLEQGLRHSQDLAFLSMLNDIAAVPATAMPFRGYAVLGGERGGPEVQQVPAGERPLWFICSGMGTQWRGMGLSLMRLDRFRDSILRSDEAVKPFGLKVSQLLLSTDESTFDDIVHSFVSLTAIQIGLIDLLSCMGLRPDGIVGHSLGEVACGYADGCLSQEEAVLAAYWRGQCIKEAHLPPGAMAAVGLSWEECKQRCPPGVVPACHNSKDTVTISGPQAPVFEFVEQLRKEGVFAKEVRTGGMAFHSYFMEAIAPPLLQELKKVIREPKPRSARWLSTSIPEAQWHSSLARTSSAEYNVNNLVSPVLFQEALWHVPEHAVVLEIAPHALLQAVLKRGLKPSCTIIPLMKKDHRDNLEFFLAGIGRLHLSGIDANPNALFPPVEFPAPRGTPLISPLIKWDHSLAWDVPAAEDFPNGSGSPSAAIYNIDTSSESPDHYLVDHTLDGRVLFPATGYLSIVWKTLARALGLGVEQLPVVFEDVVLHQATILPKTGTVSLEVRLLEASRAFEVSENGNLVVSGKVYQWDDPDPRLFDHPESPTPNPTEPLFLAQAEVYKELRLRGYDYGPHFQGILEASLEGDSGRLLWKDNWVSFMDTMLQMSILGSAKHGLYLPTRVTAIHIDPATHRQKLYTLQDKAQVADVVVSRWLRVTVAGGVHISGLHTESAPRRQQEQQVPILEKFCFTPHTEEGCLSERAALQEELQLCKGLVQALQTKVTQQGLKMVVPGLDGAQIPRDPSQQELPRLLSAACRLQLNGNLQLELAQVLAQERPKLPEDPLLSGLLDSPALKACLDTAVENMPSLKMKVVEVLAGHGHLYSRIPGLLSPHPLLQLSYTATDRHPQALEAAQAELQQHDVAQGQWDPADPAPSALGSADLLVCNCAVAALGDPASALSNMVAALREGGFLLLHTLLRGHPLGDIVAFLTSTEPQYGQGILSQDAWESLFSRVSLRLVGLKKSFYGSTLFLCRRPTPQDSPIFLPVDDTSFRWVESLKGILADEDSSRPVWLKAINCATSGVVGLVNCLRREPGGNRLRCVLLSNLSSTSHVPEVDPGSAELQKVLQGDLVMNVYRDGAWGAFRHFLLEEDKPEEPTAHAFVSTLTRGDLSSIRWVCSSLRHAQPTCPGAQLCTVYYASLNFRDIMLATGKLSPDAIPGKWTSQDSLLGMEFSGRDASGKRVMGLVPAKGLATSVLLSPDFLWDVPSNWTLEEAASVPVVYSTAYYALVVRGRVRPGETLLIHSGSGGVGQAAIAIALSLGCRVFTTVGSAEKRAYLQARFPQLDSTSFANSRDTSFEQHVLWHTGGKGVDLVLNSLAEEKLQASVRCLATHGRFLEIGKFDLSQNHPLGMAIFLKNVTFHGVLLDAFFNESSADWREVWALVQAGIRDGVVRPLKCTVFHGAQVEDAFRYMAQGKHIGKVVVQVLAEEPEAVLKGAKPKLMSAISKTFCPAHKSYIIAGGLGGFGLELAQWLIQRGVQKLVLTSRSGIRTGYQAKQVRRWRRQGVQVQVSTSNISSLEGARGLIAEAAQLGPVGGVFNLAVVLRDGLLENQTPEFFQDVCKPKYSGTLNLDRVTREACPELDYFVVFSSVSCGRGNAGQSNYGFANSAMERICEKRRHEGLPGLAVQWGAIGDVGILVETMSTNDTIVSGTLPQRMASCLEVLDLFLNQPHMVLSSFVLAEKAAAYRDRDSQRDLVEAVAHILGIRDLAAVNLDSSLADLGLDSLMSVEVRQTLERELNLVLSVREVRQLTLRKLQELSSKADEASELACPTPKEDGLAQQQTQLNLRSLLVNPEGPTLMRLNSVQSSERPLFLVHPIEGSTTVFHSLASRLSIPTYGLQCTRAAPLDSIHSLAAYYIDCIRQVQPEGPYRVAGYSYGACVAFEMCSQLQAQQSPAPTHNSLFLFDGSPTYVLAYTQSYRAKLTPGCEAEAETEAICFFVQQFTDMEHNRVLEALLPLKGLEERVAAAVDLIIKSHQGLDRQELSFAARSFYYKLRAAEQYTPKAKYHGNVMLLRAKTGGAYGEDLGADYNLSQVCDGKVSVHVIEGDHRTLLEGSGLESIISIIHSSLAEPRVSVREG", "test": "FAS thioesterase domain inhibitors, primary screen, biochemical, fluorescence intensity, uHTS (AID 602261);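 note: 0% = DMSO with enzyme and 100% = substrate without enzyme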", "details": "recombinant FAS-TE, OMFH fluorogenic substrate, fluorescence endpoint; at 15 µM; hits give high values", "values": [
      {"smiles": "O=C(c1cccc(F)c1)N1CCN(c2ccc([N+](=O)[O-])c(N3CCCCC3)c2)CC1", "inhibition": "17.3%"},
      {"smiles": "COc1ccc(NC(=O)NN2CCN(C)CC2)c(OC)c1", "inhibition": "-6%"},
      {"smiles": "O=[N+]([O-])c1cc([N+](=O)[O-])c(Oc2cc(F)cc(F)c2F)cc1NN1CCCCC1", "inhibition": "11.3%"},
      {"smiles": "CCOC(=O)/C(=N\\Nc1cc(Cl)ccc1Cl)N1CCN(C)CC1", "inhibition": "3.8%"},
      {"smiles": "CCN1C(=O)[C@H]2[C@@H](c3ccc(-c4ccc(F)cc4)cc3)N[C@@](Cc3ccccc3)(C(=O)OC)[C@H]2C1=O", "inhibition": "65.3% (active)"},
      {"smiles": "CC(C)=CCc1ccc(O)c(=O)cc1C(C)C", "inhibition": "-0.3%"},
      {"smiles": "Cc1c(C(=O)N2CCCC2)c(S(=O)(=O)NCC(C)c2ccccc2)c(C)n1C", "note": "(stereo not given)", "inhibition": "2.1%"},
      {"smiles": "Cc1cccc(CSc2nc3c(c(=O)n2C)SCC3)c1", "inhibition": "12.5%"},
      {"smiles": "Cc1noc(C)c1S(=O)(=O)N(C)C[C@H]1OCCCC[C@@H](C)Oc2ccc(NC(=O)CCCN(C)C)cc2C(=O)N([C@H](C)CO)C[C@@H]1C", "inhibition": "-10.2%"},
      {"smiles": "O=C(COc1ccccc1F)NNC(=O)c1ccc(N2CCCCC2)c([N+](=O)[O-])c1", "inhibition": "4.2%"},
      {"smiles": "O=C(O)c1ccccc1-c1ccccc1C(=O)Nc1ccccc1Br", "inhibition": "-0.4%"},
      {"smiles": "O=[N+]([O-])c1c(NCCO)cc(Sc2nc3ccccc3s2)c2nonc12", "inhibition": "83.1% (active)"},
      {"smiles": "Cc1ccc(C2=NN(C(=O)CSc3nc(N)cc(N)n3)C(c3ccco3)C2)cc1", "note": "(stereo not given)", "inhibition": "1.5%"},
      {"smiles": "CC1=C(C)CC2C(=O)N(c3cccc4ccccc34)C(=O)C2C1", "note": "(stereo not given)", "inhibition": "7.3%"},
      {"smiles": "Cc1nn(Cc2ccc(F)cc2)c(C)c1NC(=O)c1noc2c1CCc1ccccc1-2", "inhibition": "17.6%"},
      {"smiles": "CC(C)(C)NC(=O)NC(=O)COC(=O)Cc1ccc(Cl)cc1Cl", "inhibition": "69.5% (active)"},
      {"smiles": "Nc1cc(OC(=O)c2ccccc2Br)nn1S(=O)(=O)c1ccccc1", "inhibition": "5.4%"},
      {"smiles": "O=S(=O)(c1ccc(F)cc1)N1CC=C(c2ccccc2)CC1", "inhibition": "27.5%"},
      {"smiles": "O=C(Nc1cccc(S(=O)(=O)N2CCOCC2)c1)C12CC3CC(CC(C3)C1)C2", "inhibition": "9.3%"},
      {"smiles": "O=C(O)c1ccccc1N=N/C(=N/Nc1cc(S(=O)(=O)O)ccc1O)c1ccccc1", "inhibition": "3.7%"},
      {"smiles": "Cc1sc2nc(-c3ccccc3F)oc(=O)c2c1C", "inhibition": "54.7% (active)"},
      {"smiles": "CCOc1cc(/C=C(/C#N)c2ccc(Cl)cc2)cc(Cl)c1OCC(=O)O", "inhibition": "53.1% (active)"},
      {"smiles": "CC1c2nc3ccccc3n2C(CC(=O)NCCCN2CCOCC2)C(=O)N1Cc1ccccc1", "note": "(stereo not given)", "inhibition": "-2.2%"},
      {"smiles": "Cc1noc(C)c1C(=O)NC(C)c1ccc2c(c1)OCO2", "note": "(stereo not given)", "inhibition": "-5.5%"},
      {"smiles": "CC1(c2ccc(Cl)cc2)NC(=O)N(CC(=O)c2ccc3c(c2)OCO3)C1=O", "note": "(stereo not given)", "inhibition": "11.3%"},
      {"smiles": "O=C(Nc1ccccc1)c1nnsc1S(=O)(=O)c1ccc(Cl)cc1", "inhibition": "69.7% (active)"},
      {"smiles": "O=C(COC(=O)Cc1ccc(Cl)cc1Cl)NCc1ccco1", "inhibition": "-8.2%"},
      {"smiles": "O=C(CCCl)Nc1ccc(S(=O)(=O)NCc2ccco2)cc1", "inhibition": "-1.3%"},
      {"smiles": "C[C@H]1CN([C@@H](C)CO)C(=O)CCCn2nncc2CO[C@@H]1CN(C)Cc1ccc(Oc2ccccc2)cc1", "inhibition": "-4.9%"},
      {"smiles": "Cc1ccc(C)c(NC(=O)CSc2nc3c(oc4ccccc43)c(=O)n2-c2ccccc2)c1", "inhibition": "62.3% (active)"},
      {"smiles": "O=S(=O)(c1ccc(F)cc1)n1ccc(-c2cnc(-c3ccccc3)s2)n1", "inhibition": "67.2% (active)"},
      {"smiles": "COc1ccc(NC(=O)/C(Cl)=C(/Cl)S(=O)Cc2ccc(C)cc2)cn1", "note": "(stereo not given)", "inhibition": "53.3% (active)"},
      {"smiles": "COc1ccc(-c2nnc(SC(=O)N3c4ccccc4Sc4ccccc43)o2)cc1", "inhibition": "51.9% (active)"},
      {"smiles": "O=C(Cn1nnc2ccccc2c1=O)Nc1cc(C(F)(F)F)ccc1N1CCOCC1", "inhibition": "5.9%"},
      {"smiles": "CN1CCN(S(=O)(=O)c2ccc(Nc3ccc(F)cc3)nc2)CC1", "inhibition": "-0.3%"},
      {"smiles": "CC(OC(=O)CNC(=O)c1cccc(F)c1)C(=O)NC1CCCCC1C", "note": "(stereo not given)", "inhibition": "-5.6%"},
      {"smiles": "COc1cc(C2C(C(=O)OCCC#N)=C(C)NC3=C2S(=O)(=O)c2ccccc23)cc(OC)c1OC", "note": "(stereo not given)", "inhibition": "-7.7%"},
      {"smiles": "Cc1c(C(=O)NC(C)C2CC3CCC2C3)cccc1[N+](=O)[O-]", "note": "(stereo not given)", "inhibition": "11.2%"},
      {"smiles": "Cc1ccc(C2SCC(=O)N2c2ccccc2)cc1", "note": "(stereo not given)", "inhibition": "-5.6%"},
      {"smiles": "O=C1c2cccc(OCC(=O)N3N=C(c4cccs4)CC3c3ccc(F)cc3)c2CCN1Cc1ccccc1", "note": "(stereo not given)", "inhibition": "30.6%"},
      {"smiles": "COc1cc(C2C(C(=O)c3cccs3)=C(O)C(=O)N2CCN2CCOCC2)ccc1OCCC(C)C", "note": "(stereo not given)", "inhibition": "0.8%"},
      {"smiles": "Cc1ccc(C2=NN(C(=O)COc3ncnc4ccccc34)C(c3ccco3)C2)cc1", "note": "(stereo not given)", "inhibition": "8.9%"},
      {"smiles": "COc1ccc(Cl)cc1NS(=O)(=O)c1cccc(C(=O)NCC2CCCO2)c1", "note": "(stereo not given)", "inhibition": "-3.9%"},
      {"smiles": "COc1ccc(NC(=O)CCn2ccnc2)c(OC)c1", "inhibition": "-2.6%"},
      {"smiles": "CC1CCCCC1NC(=O)C1CCCN1S(=O)(=O)c1cccc2nsnc12", "note": "(stereo not given)", "inhibition": "-4.8%"},
      {"smiles": "COc1cc(OC)cc(-c2cc3nc(C4CCN(C(=O)OC(C)(C)C)CC4)cc(=O)n3[nH]2)c1", "inhibition": "-5.7%"},
      {"smiles": "Cc1ccccc1CSc1nnc(-c2ccccn2)n1N", "inhibition": "-5.3%"},
      {"smiles": "Cc1csc(SCC(=O)N(c2ccccc2)C(C)C)n1", "inhibition": "-7.2%"},
      {"smiles": "CC(=O)c1sc(NC(=O)C2=NN(c3ccccc3)C(=O)CC2)nc1C", "inhibition": "-6.4%"},
      {"smiles": "N#CCC(=O)N/N=C/c1ccc(SCC(=O)Nc2ccccc2)o1", "inhibition": "-2.5%"},
      {"smiles": "O=C1NC(Cc2ccccc2)c2nc3ccc(Br)cc3c(=O)n2-c2cc3ccccc3cc21", "note": "(stereo not given)", "inhibition": "84.7% (active)"},
      {"smiles": "Cc1ccccc1-n1nnnc1SCCCC(=O)c1ccc(F)cc1", "inhibition": "19.4%"},
      {"smiles": "CC1(C)O[C@@H]2[C@H](O1)[C@@H](COS(=O)(=O)O)O[C@H]2n1ccc(=O)[nH]c1=O", "inhibition": "-13.4%"},
      {"smiles": "Cc1ccc(S(=O)(=O)n2cnc3ccccc32)c(C)c1", "inhibition": "-4.2%"},
      {"smiles": "CCOc1ccc(CCNC(=O)COC(=O)c2ccc(F)c(S(=O)(=O)N3CCOCC3)c2)cc1OCC", "inhibition": "-4.3%"},
      {"smiles": "C#CCN(C[C@@H]1[C@@H](OC(=O)NC2CC2)[C@@H](OC(=O)NC2CC2)Cn2c(=O)ccc(=O)n21)S(=O)(=O)c1ccc(C)cc1", "inhibition": "-8%"},
      {"smiles": "O=S(=O)(Nc1ccc(-n2cnnn2)cc1)c1ccc(Cl)cc1", "inhibition": "2.4%"},
      {"smiles": "O=C(c1ccc2c(c1)C(=O)N(c1ccc(Cl)cc1)C2=O)N1CCN(c2ccccn2)CC1", "inhibition": "-5.5%"},
      {"smiles": "CC(C)(C)OC(=O)NCCCCCNC(=O)c1nc[nH]c1C(=O)NCc1ccccc1", "inhibition": "8.2%"},
      {"smiles": "O=C(Nc1ccc(C2CC2(Cl)Cl)cc1)c1cccc([N+](=O)[O-])c1", "note": "(stereo not given)", "inhibition": "90.9% (active)"}
    ]}
  ]
}
